Hits are enriched below; roughly 2.4% of the tested compounds scored in any of these assays.
D2 PAM-1: D2 dopamine receptor (human) potentiation; P14416; HEK293 T-REx D2, calcium flux, EC20 dopamine potentiation; potentiation, % at 10 µM; 340,000 tested, 0.34% active;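 active = potentiation over 3 SD above the plate norm, cut at about 30% in these data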; also: 0% is about no effect
Target sequence (P14416 whole entry, looked up): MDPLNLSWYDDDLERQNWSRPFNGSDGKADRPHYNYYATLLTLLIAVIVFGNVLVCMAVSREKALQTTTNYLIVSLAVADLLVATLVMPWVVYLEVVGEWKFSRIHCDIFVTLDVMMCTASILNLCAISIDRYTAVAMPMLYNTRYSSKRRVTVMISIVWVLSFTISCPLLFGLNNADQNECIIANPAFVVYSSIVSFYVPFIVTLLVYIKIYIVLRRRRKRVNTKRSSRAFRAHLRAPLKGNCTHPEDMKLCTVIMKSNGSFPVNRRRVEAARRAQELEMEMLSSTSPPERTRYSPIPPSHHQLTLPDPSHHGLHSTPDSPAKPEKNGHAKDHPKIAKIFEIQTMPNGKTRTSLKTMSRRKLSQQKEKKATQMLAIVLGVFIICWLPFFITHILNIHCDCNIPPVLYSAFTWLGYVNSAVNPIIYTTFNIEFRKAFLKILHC
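Calcium flux readout, no-wash dye, 1 read/s. Inducible HEK293 Trex D2 line, overnight 30 C. Compound alone 180 s (agonist flags), then EC20 dopamine, another 180 s to score potentiation.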
D2 antag: D2 dopamine receptor (human) antagonism; 340,000 tested, 2% active; HEK293 TREx D2 cells, calcium flux, dopamine EC80; P14416; inhibition, % at 10 µM; in the data active = inhibition above about 30%; inactive = below that, where a call was filed; also: 0% is about no effect
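Antagonism is scored as inhibition of an EC80 dopamine-evoked calcium signal in a force-coupled, tetracycline-inducible HEK293 T-REx D2 line, with compound present 180 s before agonist.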
D2 PAM-2: potentiates the human D2 dopamine receptor allosterically | DiscoveRx D2 beta-arrestin cells, luminescence, 90 min; 100% = 57 uM dopamine signal | potentiation, % (test concentration not listed) | 360,000 tested, 0.23% active; in the data active = potentiation above about 50%
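PathHunter beta-arrestin assay in DiscoveRx D2 cells. Compounds were added with an EC20 of dopamine (50 nM final) for 90 min at 37 deg C. Luminescence was read 1 h after detection reagent, with 57 uM dopamine as the EC100 control.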
B2AR arrestin: recruits beta-arrestin to the human beta2-adrenergic receptor. P07550. beta-arrestin recruitment to beta2AR, cell-based reporter. Potency, µM (top dose mostly 46.1 µM), without a hit: at the top dose activation, usual class: activators. 330,000 tested, 0.02% active. AID 492947; active = well fitted activation curve with a large enough effect;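 also: potency is read from the fitted curve at half-maximal effect; 0% = DMSO controls and full agonism = EC100 isoproterenol or metaproterenol; nearly all actives have a fitted effect of over 65% in size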
D2 ag-1: activates the human D2 dopamine receptor | AID 624465 | 360,000 tested, 0.084% active | P14416 | DiscoveRx PathHunter D2 beta-arrestin, luminescence, 90 min; 100% = 57 uM dopamine signal | activation, % (no concentration beside the values); in the data active = activation above about 40%
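Agonist mode: compounds alone added to overnight-plated D2 PathHunter cells for 90 min at 37 C, with 57 uM final dopamine (EC100) defining full response. Beta-arrestin recruitment detected by chemiluminescent reagent, read after 1 h at ambient temperature.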
D2 ag-2: agonists of human D2 dopamine receptor; HEK293 T-REx D2 cells, calcium flux agonist mode; activation, % at 2 µM; 340,000 tested, 0.53% active;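 active = activation over 3 SD above normal in the single-dose calcium agonist read, cut at about 30% in these data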; also: 0% is about no effect
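Agonism is scored from calcium flux in a force-coupled, inducible HEK293 cell line expressing D2, read kinetically for 180 s after compound addition against dopamine controls.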
Starred values were filed as active, the others as inactive; u = inconclusive; x = no result given.

SMILES	D2 PAM-1	D2 antag	D2 PAM-2	B2AR arrestin	D2 ag-1	D2 ag-2
Cc1ccc(OCCN2CCN(c3nc(NCc4ccco4)c4ccccc4n3)CC2)cc1	-26.4	37.6*	-34.8	-0.7%	1.9	0.2
O=C(NCc1ccncc1)c1cn(-c2ccccc2)nc1-c1cccnc1	-16.2	14.3	23.0	0.1%	-1.5	-1.0
O=C(CSc1nnc(COc2ccc(F)cc2)o1)N1CCCCC1	-14.6	97.1*	0.8	-0.1%	-3.0	0.2
Cc1ccc(C(=O)NCC(=O)NNC(=O)CN(C)S(=O)(=O)c2ccc(Cl)cc2)s1	7.4	-1.5	-3.2	0.2%	-0.7	2.8
COc1cc(CCC(=O)OCC(=O)Nc2ccccc2F)cc(OC)c1OC	x	2.6	-6.4	-0.3%	-2.7	-2.9
O=C(NCCc1nc2ccccc2[nH]1)c1cc([N+](=O)[O-])cc([N+](=O)[O-])c1	7.0	-10.2	59.4*	0.1%	13.9	-0.5
Cc1ccc(C(C)C)c(OCCNCCc2ccccc2)c1	-21.5	41.4*	-15.0	2.3%	-1.1	-2.6
CCC(=O)c1ccc(OCC(=O)Nc2ccccc2N2CCOCC2)cc1	8.7	-19.0	-0.9	-0.1%	1.7	-0.3
CCCCn1c(-c2ccc(OC(F)F)cc2)nc2c1c(=O)[nH]c(=O)n2CC(C)C	32.7*	-2.4	-0.3	-0.3%	2.7	-2.2
Cc1ccn2c(C(=O)CSc3ccccc3)c(C)nc2c1	-0.5	0.0	-10.4	-0.1%	-3.8	1.4
CCOc1ccc(N2CC(C(=O)NCCc3ccc(S(N)(=O)=O)cc3)CC2=O)cc1 (stereo not drawn)	13.6	37.8*	-5.5	-0.3%	-1.8	1.2
O=C1CC(c2nc3ccccc3[nH]2)CN1c1cccc(C(F)(F)F)c1 (stereo not drawn)	-5.1	32.9*	-8.3	-2.4%	-0.8	1.4
O=C(COC(=O)C1CCN(S(=O)(=O)c2cc([N+](=O)[O-])ccc2Cl)CC1)Nc1ncc(Cl)cc1Cl	-6.9	14.3	70.4*	-0.3%	2.7	0.9
COc1ccc(CN2CCN(C(=O)c3cccs3)CC2)cc1Br	x	x	3.1	-0.3%	14.6	x
CCN=c1scc(C)n1/N=C/c1cc(Br)c(O)c(Br)c1	-3.8	-17.6	-0.9	-0.2%	-2.0	0.1
Oc1ccccc1Cn1c(-c2ccccc2O)nc2ccccc21	7.6	33.6*	9.1	x	2.5	0.4
O=C(Nc1nnc(-c2ccccc2F)s1)C1CCCO1 (stereo not drawn)	0.6	39.7*	2.3	-0.8%	-1.4	0.7
Cc1ccc(NC(=O)CNC2CCCCC2)cc1Cl	10.4	30.3*	-6.1	-0.8%	-8.4	0.2
CCOC(=O)c1c(-c2cccc([N+](=O)[O-])c2)csc1NC(=O)C1CCCCC1	-6.6	0.6	u	-0.6%	6.7	0.3
O=C(NC(=S)Nc1ccc(Cl)c(C(=O)O)c1)c1cccc(COc2ccccc2)c1	-8.3	-1.3	-14.3	0.2%	-2.2	-0.6
NC(=O)CSc1nc2ccccc2c(=O)n1-c1ccccc1	5.2	41.1*	-6.6	-0.4%	2.2	-0.5
CCOC(=O)C1=C(O)C(=O)N(CCCn2ccnc2)C1c1ccc(C)cc1 (stereo not drawn)	7.1	19.9	-3.1	-0.6%	-5.3	0.1
CC(NC(=O)Nc1ccc(O)cc1)(C(F)(F)F)C(F)(F)F	6.3	-1.8	117.8*	-0.2%	12.9	1.3
COc1ccccc1/C=C/C(=O)Nc1ccc2c(c1)OCCO2	-36.6	34.4*	-37.3	0.1%	1.5	-0.4
COc1ccc(CCNC(=O)[C@H](CCSC)NC(=O)N2CCn3c2nc2ccccc23)cc1OC	-2.0	-1.0	-8.2	-0.3%	-3.0	-0.8
SMILES	D2 PAM-1	D2 antag	D2 PAM-2	B2AR arrestin	D2 ag-1	D2 ag-2
O=C1c2ccccc2NC(c2cn[nH]c2-c2ccc(Cl)cc2)N1O (stereo not drawn)	-2.4	-0.6	-7.6	-0.2%	-2.7	-1.2
CCCS(=O)(=O)N1CCCC(C(=O)NCCCN2CCN(c3ccccc3F)CC2)C1 (stereo not drawn)	-18.8	38.1*	-18.6	0.5%	14.2	68.7*
COC(Cc1n[nH]c(=S)n1-c1ccccc1)OC	4.6	9.6	7.3	-0.3%	-0.5	0.8
Cn1cc(CN2CCCC(CO)(Cc3ccccc3)C2)c2ccccc21 (stereo not drawn)	-28.9	-44.2	-26.0	-0.2%	-1.4	-0.1
COc1ccc(-[n+]2c(C)cc(/C=C3\Sc4ccccc4N3C)cc2C)cc1	3.0	47.7*	-7.7	3.4%	-4.6	54.9*
O=C(NCCC1=CCCCC1)c1ccc2c(c1)sc1nc(-c3ccc(F)cc3)cn12	6.2	x	x	x	x	-0.6
COc1ccc(NC(=O)CN2C(=O)NC3(CCCC3)C2=O)cc1S(=O)(=O)N1CCCCC1	-2.7	-13.3	0.7	2.7%	-0.2	-0.4
O=C(Cc1noc2ccccc12)NNC(=S)Nc1ccc(Cl)cc1	18.2	48.4*	-11.6	-0.1%	-8.8	0.0
CCC(C)(C)n1nnnc1C(c1ccccc1)N1CCc2ccccc2C1 (stereo not drawn)	9.0	3.4	-6.5	-0.3%	0.5	-1.2
COc1ccc(C2CC(c3ccccc3)=NN2C(=O)COC(=O)c2cc(S(=O)(=O)N3CCOCC3)ccc2Cl)cc1 (stereo not drawn)	2.1	32.1*	-11.0	-0.4%	-1.1	1.5
O=C(CSc1nncs1)NC1CCCCCCC1	12.2	31.5*	-3.8	-0.1%	-3.6	-1.1
CCOC(=O)c1cc(-c2ccccc2)n[nH]1	-1.4	-14.8	2.3	-0.7%	-0.8	-1.1
Cc1c(C(=O)NCc2ccccc2)c(-c2ccccc2)nn1-c1ccccc1	1.2	35.9*	-2.0	-0.3%	1.4	0.8
O=C(Cn1c(=O)oc2cc(S(=O)(=O)N3CCCC3)ccc21)N1CCN(c2ccccc2F)CC1	-0.2	-18.3	-11.1	-0.8%	-1.0	1.6
c1ccc(-c2nc(NCc3ccco3)c3oc4ccccc4c3n2)cc1	33.0*	-5.8	-6.7	-0.2%	-0.1	-0.2
COc1ccccc1N1CCN(CCCNC(=O)C2CCCN(c3ncnc4c3nc3n4CCCCC3)C2)CC1 (stereo not drawn)	4.6	76.1*	-16.9	-0.3%	-5.3	-0.2
CC(C)(C)NC(=O)NC(=O)COC(=O)CCCc1c[nH]c2ccccc12	16.8	70.0*	-0.3	-0.7%	-1.1	-0.3
COC(=O)CCC(=O)N1CCCC(C(=O)c2cc(F)ccc2F)C1 (stereo not drawn)	-1.6	13.9	1.9	-0.1%	5.0	0.0
CCC(=O)N1CCc2cc(S(=O)(=O)CCC(=O)Nc3ccc(OC)cc3)ccc21	8.5	7.8	-5.3	-1.6%	-3.3	1.5
COc1cc(OC)c(-c2c3cc(O)c(=O)cc-3oc3cc(O)c(O)cc23)cc1OC	-13.9	-95.9	-38.6	-1.1%	-14.3	148.0*
